# PubChem BioAssay (Tox21)
# “And” between values parts separate entries of the source, which are not always exact repeats. Equal entries are not always repeated. A number with no mark means an inactive call. Results filed as inconclusive are left out. A call without a number means that no potency is given here. The source made the active and inactive calls. Unless noted, the call rests on the fitted dose curve; in most records, active means well fitted curve in the direction sought with a large enough effect in the repeat runs; inconclusive means weak or mixed curves; inactive means no such curve, though single readings can be large; an effect the other way counts as inactive or inconclusive.
# Key:
# [1] = Caspase-3/7 induction in HepG2 cells by small molecules, qHTS assay (AID 1346978); further: nearly all actives have a fitted effect of over 15% in size; further: potency means the concentration at half of the fitted maximal effect
# Procedure, shortened: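 Wild-type HepG2 cells (2,000/well) were settled 5 h at 37 C, 5% CO2, then exposed to compounds in DMSO for 17 h. Caspase-3/7 activity was read by luminescence 30 min after adding Caspase-Glo 3/7 reagent at room temperature.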
# [2] = Caspase-3/7 induction in CHO-K1 cells by small molecules, qHTS assay (AID 1346980); further: nearly all actives have a fitted effect of over 15% in size; further: potency means the concentration at half of the fitted maximal effect
# Procedure, shortened: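 Wild-type cells were seeded at 1,500 per well and settled 5 hr at 37 C, 5% CO2, then exposed to DMSO-dissolved compounds for 17 hr. Caspase-Glo 3/7 reagent was added, and luminescence was read after 30min at room temperature.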
# [3] = target: Nuclear receptor subfamily 1 group I member 2 (Homo sapiens) (UniProt O75469); assay: Human pregnane X receptor (PXR) small molecule agonists, qHTS assay (AID 1346982); further: nearly all actives have a fitted effect of over 35% in size; further: potency means the concentration at half of the fitted maximal effect
# Procedure, shortened: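 We seeded PXR-Luc HepG2 cells in assay medium containing 5% charcoal-stripped FBS, added compounds 5 hr later, incubated 24 hr, and read luminescence with ONE-Glo reagent.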
# [4] = target: Acetylcholinesterase (Homo sapiens) (UniProt P22303); assay: Acetylcholinesterase (AChE) small molecule antagonists: colormetric cell-based qHTS assay (AID 1347395; calls by dose curve; further: nearly all actives have a fitted effect of over 30% in size; further: potency means the concentration at half of the fitted maximal effect)
# Procedure, shortened: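 Neuroblastoma line SH-SY5Y supplied the enzyme; cells were preincubated with compound for 30 min at 37 C and 5% CO2. Acetylthiocholine with DTNB was then added for 90 min at 37 C, and thiocholine was measured by colour.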
# [5] = target: Acetylcholinesterase (Homo sapiens) (UniProt P22303); assay: Acetylcholinesterase (AChE) small molecule antagonists: enzyme-based qHTS assay (AID 1347397; calls by dose curve; further: nearly all actives have a fitted effect of over 55% in size; further: potency means the concentration at half of the fitted maximal effect); details: Potency: AChE enzyme activity inhibition
# Procedure, shortened: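 Recombinant human AChE, dispensed at 50 mU/mL, was preincubated with Tox21 10K compounds or DMSO vehicle for 30 min at room temperature. DTNB plus acetylthiocholine was then added, and thiocholine was measured colorimetrically after a further 10 min.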
# [6] = Caspase-3/7 induction in HepG2 cells by small molecules, qHTS cell viability counter screen (AID 1346981); further: nearly all actives have a fitted effect of over 30% in size; further: potency means the concentration at half of the fitted maximal effect
# Procedure, shortened: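 Multiplexed with the caspase-3/7 assay: HepG2 cells, 16 hr compound treatment, CellTiter-Fluor viability detection by fluorescence.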
# [7] = target: Nuclear receptor subfamily 1 group I member 2 (Rattus norvegicus) (UniProt Q9R1A7); assay: Rat pregnane X receptor (rPXR) activation by small molecules, qHTS assay (AID 1346983); details: rPXR luciferase reporter cells, One-Glo luminescence, 24 h; max activation: active compounds read high; further: nearly all actives have a fitted effect of over 20% in size
# Procedure, shortened: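 Cell-based rPXR luciferase reporter assay, 2,000 cells per well, rested 5hr at 37 C before compound addition in DMSO, then 24 hr at 37 C. One-Glo reagent was added and luminescence read after 30 min at room temperature.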
# [8] = target: Nuclear receptor subfamily 1 group I member 2 (Homo sapiens) (UniProt O75469); assay: Human pregnane X receptor (PXR) activation by small molecules, qHTS assay (AID 1346985); further: nearly all actives have a fitted effect of over 40% in size
# Procedure, shortened: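 DPX-2 cells (HepG2 co-transfected with a PXR response element and a CYP3A4-promoter luciferase construct) were seeded at 2,000 per well, rested 5 hr at 37C, then exposed to DMSO-dissolved compounds for 24 hr. Activation was read as luciferase luminescence.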
# [9] = target: Nuclear receptor subfamily 1 group I member 2 (Homo sapiens) (UniProt O75469); assay: CYP3A4 induction through human pregnane X receptor (PXR) by small molecules, qHTS assay (AID 1346984); further: nearly all actives have a fitted effect of over 40% in size
# Procedure, shortened: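 qHTS, concentration-response format: HepG2 DPX-2 line, PXR/CYP3A4-luc. Exposure 24 h, 37C. Substrate Luciferin-IPA 3uM final, 3 h. Detection One-Glo, 30 min RT.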
# [10] = Caspase-3/7 induction in CHO-K1 cells by small molecules, qHTS cell viability counter screen (AID 1346979); further: potency means the concentration at half of the fitted maximal effect; nearly all actives have a fitted effect of over 35% in size
# Procedure, shortened: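 To flag cytotoxic compounds, treated CHO-K1 wild-type cells were given CellTiter-Fluor at 16hr and read fluorescently after 1hr at 37C; the caspase-3/7 luminescence was measured in these same wells.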
# Acetylcholinesterase (Homo sapiens), sequence (P22303 whole entry, looked up): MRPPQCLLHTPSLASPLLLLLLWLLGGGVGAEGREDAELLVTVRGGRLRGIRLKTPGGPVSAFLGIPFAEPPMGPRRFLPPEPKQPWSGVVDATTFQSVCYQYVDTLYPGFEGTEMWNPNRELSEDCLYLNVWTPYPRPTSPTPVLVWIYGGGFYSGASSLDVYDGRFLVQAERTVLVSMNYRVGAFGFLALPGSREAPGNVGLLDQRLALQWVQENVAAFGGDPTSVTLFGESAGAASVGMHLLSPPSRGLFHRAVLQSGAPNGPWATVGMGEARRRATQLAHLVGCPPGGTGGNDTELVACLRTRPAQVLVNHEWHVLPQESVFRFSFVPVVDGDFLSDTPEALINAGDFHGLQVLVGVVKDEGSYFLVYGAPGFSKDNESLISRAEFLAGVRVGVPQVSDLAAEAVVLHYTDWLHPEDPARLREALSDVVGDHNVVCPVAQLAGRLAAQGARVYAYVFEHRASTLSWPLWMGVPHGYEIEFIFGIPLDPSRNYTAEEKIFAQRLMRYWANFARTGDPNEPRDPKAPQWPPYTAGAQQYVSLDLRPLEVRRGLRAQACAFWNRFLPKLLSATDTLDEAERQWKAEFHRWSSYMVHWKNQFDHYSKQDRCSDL
# Nuclear receptor subfamily 1 group I member 2 (Homo sapiens), sequence (O75469 whole entry, looked up): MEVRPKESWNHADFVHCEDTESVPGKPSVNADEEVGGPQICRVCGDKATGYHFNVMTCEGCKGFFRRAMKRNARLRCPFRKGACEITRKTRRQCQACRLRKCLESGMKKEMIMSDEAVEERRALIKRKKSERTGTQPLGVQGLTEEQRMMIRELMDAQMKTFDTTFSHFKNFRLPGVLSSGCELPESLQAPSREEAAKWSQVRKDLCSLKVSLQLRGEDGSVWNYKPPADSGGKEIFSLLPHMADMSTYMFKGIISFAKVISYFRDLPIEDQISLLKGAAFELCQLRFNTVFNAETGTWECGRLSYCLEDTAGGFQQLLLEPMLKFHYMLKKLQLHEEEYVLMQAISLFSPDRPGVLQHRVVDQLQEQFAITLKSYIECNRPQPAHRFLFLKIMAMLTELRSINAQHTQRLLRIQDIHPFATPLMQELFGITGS
# Nuclear receptor subfamily 1 group I member 2 (Rattus norvegicus), sequence (Q9R1A7 whole entry, looked up): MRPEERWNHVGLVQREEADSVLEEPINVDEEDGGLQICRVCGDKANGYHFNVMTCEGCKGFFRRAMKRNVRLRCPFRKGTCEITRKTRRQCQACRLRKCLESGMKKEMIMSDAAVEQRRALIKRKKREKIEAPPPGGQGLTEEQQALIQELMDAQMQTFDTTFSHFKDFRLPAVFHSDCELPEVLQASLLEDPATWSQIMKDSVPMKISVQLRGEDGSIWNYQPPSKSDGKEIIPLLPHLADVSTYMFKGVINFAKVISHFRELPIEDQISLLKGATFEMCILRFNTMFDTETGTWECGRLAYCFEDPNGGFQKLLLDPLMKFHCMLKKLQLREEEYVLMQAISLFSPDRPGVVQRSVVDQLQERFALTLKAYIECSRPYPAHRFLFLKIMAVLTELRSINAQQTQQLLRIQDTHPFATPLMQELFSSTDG
Compound,Potency [1],Potency [2],Potency [3],Potency [4],Potency [5],Potency [6],max activation [7] [%],Potency [8],Potency [9],Potency [10]
CC(C)CCCCCCCOP(=O)(Oc1ccccc1)Oc1ccccc1,inactive,inactive,6.89 µM (active),inactive,inactive,–,–,–,–,–
c1ccc2c(c1)[nH]c1cnccc12,inactive,inactive,–,inactive,inactive,inactive,–,–,–,–
COC[C@H](C)N(C(=O)CCl)c1c(C)csc1C,inactive,inactive,inactive,inactive,inactive,inactive,–,–,–,–
CN(C)S(=O)(=O)N(SC(F)(Cl)Cl)c1ccccc1,inactive,inactive,inactive,inactive,–,–,–,–,–,–
Oc1c(Br)c(Br)c(Br)c(Br)c1Br,inactive,inactive,61.5 µM (active),inactive,inactive,–,–,–,–,–
C[C@@H]1O[C@@H](O[C@@H]2C=C3CC[C@@H]4[C@H](CC[C@]5(C)[C@@H](c6ccc(=O)oc6)CC[C@]45O)[C@@]3(C)CC2)[C@H](O)[C@H](O)[C@H]1O,inactive,inactive,inactive,inactive,inactive,–,-3.43,inactive,–,–
COC(=O)N(C(=O)N1COC2(C(=O)OC)Cc3cc(Cl)ccc3C2=N1)c1ccc(OC(F)(F)F)cc1 (centres undefined),inactive,inactive,10.6 µM (active),inactive,inactive,–,–,–,–,–
CN(C)CCc1c[nH]c2cccc(O)c12,inactive,inactive,inactive,19.8 µM (active),inactive,–,–,–,–,–
Clc1ccc(-c2ccccc2)cc1,inactive,inactive,inactive,inactive,inactive,inactive,–,–,–,–
COc1ccc([N+](=O)[O-])cc1O,inactive,inactive,inactive,inactive,inactive,–,–,–,–,–
C[C@]12CC[C@@H]3c4ccc(OC(=O)N(CCCl)CCCl)cc4CC[C@H]3[C@@H]1CC[C@@H]2O,inactive,inactive,inactive,inactive,inactive,–,–,inactive,inactive,–
CC(C)[C@H](C(=O)O[C@H](C#N)c1cccc(Oc2ccccc2)c1)c1ccc(Cl)cc1,inactive,inactive,4.32 µM (active),inactive,inactive,–,–,–,–,–
Clc1ccc(-c2ccc(Cl)c(Cl)c2Cl)c(Cl)c1Cl,inactive,inactive,–,inactive,inactive,inactive,–,–,–,–
COP(=S)(OC)Oc1cc(Cl)c(Br)cc1Cl,inactive,inactive,12.2 µM (active),–,inactive,inactive,–,–,–,–
CC(=[OH+])/C=C(/C)[O-].CC(=[OH+])/C=C(\C)[O-].CC(=[OH+])/C=C(\C)[O-].[Al],inactive,inactive,inactive,inactive,inactive,inactive,–,–,–,–
N#CCCSCCC#N,inactive,inactive,inactive,inactive,inactive,–,–,–,–,–

Compound,Potency [1],Potency [2],Potency [3],Potency [4],Potency [5],Potency [6],max activation [7] [%],Potency [8],Potency [9],Potency [10]
N#CC(Cl)Cl,inactive,inactive,inactive,inactive,inactive,inactive,–,–,–,–
CC[C@H]1C[C@@H]2C[C@H]3c4[nH]c5ccc(OC)cc5c4CCN(C2)[C@@H]13,inactive,inactive,inactive,inactive,inactive,–,–,–,–,–
CCOP(=O)(NC(C)C)Oc1ccc(SC)c(C)c1 (centres undefined),inactive,inactive,7.7 µM (active),58.6 µM (active),84.4 µM (active),–,–,–,–,–
CC(=O)Nc1ccc2c(c1)Cc1ccccc1-2,inactive,inactive,24.7 µM (active),inactive,inactive,inactive,–,–,–,–
Nc1ccccc1C(=O)Oc1ccc2ccccc2c1,inactive,inactive,27.3 µM (active),inactive,inactive,inactive,–,–,–,–
O=c1[nH]c2ccccc2n1CCCN1CCC(n2c(=O)[nH]c3cc(Cl)ccc32)CC1,–,inactive,–,–,–,–,-1.24,–,–,–
ClCc1ccccc1CCl,inactive,–,inactive,inactive,inactive,inactive,–,–,–,–
CC(C)(c1ccc(O)c(-c2ccccc2)c1)c1ccc(O)c(-c2ccccc2)c1,–,–,24.3 µM (active),inactive,17.8 µM (active),61.1 µM (active),–,–,–,43.3 µM (active)
COc1cccc2c1C(=O)c1c(O)c3c(c(O)c1C2=O)C[C@@](O)(C(=O)CO)CC3OC1CC(N2CCOC(OC)C2)C(O)C(C)O1 (some centres undefined),–,0.168 µM (active),inactive,12.3 µM (active),–,–,–,–,–,9.44 µM (active)
CC(C)CC(C)(c1ccc(O)cc1)c1ccc(O)cc1,–,inactive,8.65 µM (active) and 13.7 µM (active),inactive,–,68.7 µM (active) and 61.1 µM (active),–,–,–,61.3 µM (active) and 61.1 µM (active)
CC1(c2ccc(Oc3ccccc3)cc2)OC(=O)N(Nc2ccccc2)C1=O (centres undefined),–,inactive,21.8 µM (active),inactive,inactive,27.5 µM (active),–,–,–,6.9 µM (active)
N#CSCSC#N,–,inactive,22.2 µM (active) and 19.1 µM (active),–,inactive,62.5 µM (active) and 67.9 µM (active),–,–,–,9.91 µM (active) and 9.59 µM (active)
O=C(O)COc1nc(Cl)c(Cl)cc1Cl,inactive,inactive,inactive,inactive,inactive,–,–,–,–,–
Oc1ccc(C2(c3ccc(O)cc3)CCCCC2)cc1,–,inactive,13 µM (active),inactive,inactive,51.6 µM (active),–,–,–,57.9 µM (active)
Oc1ccc(C2(c3ccc(O)cc3)c3ccccc3-c3ccccc32)cc1,–,inactive,–,–,39.9 µM (active),–,–,–,–,68.6 µM (active)
O=[N+]([O-])c1cc(C(F)(F)F)c(Cl)c([N+](=O)[O-])c1Cl,21.7 µM (active),1.93 µM (active),–,inactive,inactive,–,–,–,–,–
